Bioassay records from PubChem.
A selection: hits, their analogues and other compounds. The true share with any hit is near 21%.
Pf growth 96h = P. falciparum growth inhibition at 96 hour, primary screen for plastid delayed-death inhibitors | 320,000 tested, 6.9% active | P. falciparum luciferase reporter growth, 96 h | Potency, µM (doses to about 28.7 µM), without a hit: top-dose activity change, negative = inhibition, actives largely listed as inhibitors; note: potency is the fitted concentration of half-maximal effect; % is set by controls: 0 for no effect and ±100 for the full control effect
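Parasite growth measured via integrated firefly luciferase reporter in P. falciparum. Infected erythrocytes at 2% hematocrit, 0.05% parasitemia final were treated 96 hours at 37 C under 5% CO2, and luminescence was read.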
Shiga toxin inh = blocks Shiga toxin action in Vero cells | Vero cells, Shiga toxin protein synthesis inhibition reporter | inhibition, % at 38.7 µM | 290,000 tested, 9.2% active; in the data active = inhibition mostly above about 28%, no sharp cut-off; inactive = mostly below about 43%; note: 0% is about no effect
HCV inhibitor = inhibitors of hepatitis C virus infection. Potency, µM (series often up to 41.8 µM), without a hit: top-dose activity change, negative = inhibition, hits mostly inhibitors. Huh7.5.1 HCVcc-Cre infection, luciferase reporter, 44 h. AID 651820. 340,000 tested, 3.4% active; note: potency is the fitted concentration of half-maximal effect; % is set by controls: 0 for no effect and ±100 for the full control effect
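Antiviral activity was scored by luciferase reporter output from cells infected with HCVcc-Cre (~0.5 moi) in presence of compound, 44 h infection period, cells seeded 1,000/well 4 h prior.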
Pf growth 48h = inhibits P. falciparum growth in the first generation, 48 h | P. falciparum luciferase growth in erythrocytes, 48 h | Potency, µM (highest dose often 28.7 µM), for inactives: at the highest dose activity change, negative = inhibition, hits mostly inhibitors | 310,000 tested, 5.9% active | AID 504832; note: potency is the fitted concentration of half-maximal effect; % is set by controls: 0 for no effect and ±100 for the full control effect
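Parasite viability was followed by luminescence of a genomically integrated firefly luciferase. Cultures held 0.1% parasitemia at 2% hematocrit (final), incubated under 5% CO2 at 37 C.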
CHX counter = affects cycloheximide protein synthesis inhibition readout, counter-screen; max response, %; AID 2314; cell reporter, cycloheximide protein synthesis inhibition counterscreen; 300,000 tested, 12% active; in the data active = max response mostly above about 13%, no sharp cut-off; inactive = mostly below about 14%; note: read at 38.3 µM for the half of the compounds with a filed dose; 0% is about no effect
HCMV inh = blocks human cytomegalovirus replication | HFF cells, HCMV-luciferase reporter, 72 h; hits give low values | activity change, negative = inhibition, % at 57.5 µM | 410,000 tested, 4.5% active; in the data active = activity change below about -60%; inconclusive = no clear call, values can overlap the other calls; inactive = above about -39%; note: % is set by controls: 0 for no effect and ±100 for the full control effect
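HFF cells seeded 16 h at 37C, treated with compounds, infected with luciferase-reporter HCMV at MOI 1 PFU/cell; luciferase read at 72 h post infection, normalized to buffer-only and Salinomycin controls.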
* = called active by the depositor; ? = inconclusive; nt = no result shown; + = active, no number. Unless noted, calls come from the whole dose curve; as a rule, active = well fitted inhibition curve with a large enough effect; inconclusive = small, poorly fitted or top-dose-only effect, or another doubt; inactive = no such curve, though single readings can be large or run the other way.

SMILES	Pf growth 96h	Shiga toxin inh	HCV inhibitor	Pf growth 48h	CHX counter	HCMV inh
COc1ccccc1NC(=O)CC1CCCC1	13.1%	22.0	-2.9%	10.0%	-3.7	25.8
Cc1oc(C(=O)O)cc1COc1ccccc1Cl	-17.4%	-12.8	18.2%	11.7%	6.9	-17.8
COc1ccc(Oc2nnc(C)c3ccccc23)cc1	194.7%	42.5	?	nt	46.5*	48.8
COc1ccnc(CSC(N)=Nc2ccccc2OC)c1	?	91.3*	0.9%	40.0%	75.5*	-18.9
Cc1cc(=O)oc2cc(OC(=O)c3cncc(Br)c3)ccc12	16.2%	-15.1	25.8%	-6.3%	-0.8	-103.2*
Cn1c(SCC(=O)NC2CCCC2)nnc1C(F)(F)F	17.7%	nt	18.8%	12.6%	nt	-20.2
N#Cc1cc2c(nc1SCC(O)CS(=O)(=O)Cc1ccc(Cl)cc1)CCCC2 (stereo not drawn)	?	15.4	?	nt	-1.5	-63.6*
Cc1ccc(NC(=O)c2cc(NC(=O)c3ccco3)ccc2N2CCOCC2)cc1	-1.1%	-9.4	12.6µM*	-11.2%	-3.9	8.7
COc1ccc(-c2csc(NC(=O)CCS(=O)(=O)c3ccccc3)n2)c(OC)c1	?	14.4	?	-25.4%	2.4	?
O=C(O)CNc1nc(-c2ccccc2)c2cc([N+](=O)[O-])ccc2n1	14.8%	-2.0	?	6.2%	0.9	14.2
Cc1oc(C(=O)Nc2ccc(O)cc2)cc1COc1ccccc1	nt	38.1*	?	12.2%	15.9*	-36.0
CN(Cc1ccccn1)Cc1nc(Cc2ccccc2Cl)no1	10.9%	-9.1	2.2%	6.9%	-1.9	?
O=c1cc(-c2ccccc2)c2ccc(O)cc2o1	nt	nt	-15.6%	nt	nt	-13.6
O=C(Nc1cccc(O)c1)c1ccc(S(=O)(=O)N2CCCCCC2)cc1	?	52.0*	3.3%	?	18.1*	17.7
Cc1ccc(C2CC(c3ccc(NS(C)(=O)=O)cc3)=NN2C(=O)c2ccco2)cc1 (stereo not drawn)	?	15.7	-13.7%	-17.3%	-0.6	-12.7
O=C(Nc1ccc2c(c1)OCO2)c1ccc2sc([C@H]3C[C@H](O)[C@@H](CO)O3)nc2c1	nt	nt	nt	nt	nt	61.3
COc1ccccc1Oc1nc([N+](=O)[O-])nn1CC(N)=O	?	-14.9	-7.9%	-1.9%	-1.6	-20.3
Cc1ccc(Cl)cc1-c1cc(C(=O)N2CCc3ccccc3C2)[nH]n1	nt	nt	nt	nt	nt	-98.4*
Fc1ccc(NC(=S)Nc2ccc(F)c(Cl)c2)cc1Cl	?	9.7	?	nt	2.8	nt
COc1ccc2sc(N(CCCN(C)C)C(=O)c3ccc(S(=O)(=O)N(C)Cc4ccccc4)cc3)nc2c1	2.7%	nt	10µM*	?	nt	-35.8
Cc1ccc(-c2cc(C(=O)NC3=NCCS3)c3ccccc3n2)cc1C	2.08µM*	44.2	?	?	17.8*	78.4
Cc1ccc(NC(=O)CSc2nc3ccc(NC(=O)COc4ccc(C)cc4)cc3s2)cc1	nt	nt	nt	nt	nt	-19.3
CS(=O)(=O)Nc1ccc(C(=O)NCCc2ccccc2)cc1	nt	69.2*	0.3%	193.7%	30.6*	68.1
COc1ccc(S(=O)(=O)c2nnn(-c3ccccc3F)c2C)cc1	nt	nt	nt	nt	nt	-15.1
Cc1cc(=O)[nH]c(N/N=C/c2ccc(Cl)c([N+](=O)[O-])c2)n1	?	-5.7	18.7%	2.33µM*	1.4	?
SMILES	Pf growth 96h	Shiga toxin inh	HCV inhibitor	Pf growth 48h	CHX counter	HCMV inh
COc1cccc(OC)c1C(=O)NC(C)CCc1ccccc1 (stereo not drawn)	?	nt	13.8%	23.9%	1.0	8.6
O=C(O)c1ccc(C(=O)Nc2cccc3ccccc23)c(C(=O)O)c1	?	1.9	-1.2%	42.0%	1.2	44.4
Cc1c(C(=O)O)nnn1-c1ccccc1	26.3%	-4.4	11.9%	-21.8%	-4.0	-5.1
O=C(O)Cn1c2c(c3ccccc31)CCCC2	225.9%	18.1	25.2%	2.3%	2.7	52.7
CCOC(=O)c1sc(NC(=O)C2CCCCC2)nc1C	nt	nt	4.8%	nt	nt	-4.2
COCCCNc1c2c(nc3ccccc13)CCC2	nt	nt	nt	nt	nt	78.5
Fc1ccc(COc2cccc(CNCc3ccncc3)c2)cc1	?	10.1	?	-5.3%	3.6	-71.1*
Cc1ccccc1CNC(=O)C(=O)NCCC1CCCCN1S(=O)(=O)c1cccs1 (stereo not drawn)	11.7µM*	nt	?	?	nt	-28.9
CCOC(=O)Cn1nc(-c2ccc(Cl)cc2)ccc1=O	9.28µM*	-8.0	?	12.5%	10.8	51.8
CC(=O)c1cccc(NC(=O)c2nc(-c3ccccc3)n(-c3cccc(Cl)c3)n2)c1	nt	nt	nt	nt	nt	13.4
Cc1nc(-c2cccc(NC(=O)Cc3ccccc3)c2)cs1	16.7%	22.8	-25.3%	18.0%	32.1*	-1.1
COc1ccc(-c2cc(C(=O)Nc3cc(Br)ccc3O)no2)cc1	-0.7%	40.5	15.0%	10.4µM*	23.0*	-8.0
COc1ccccc1CNC(=O)CN1C(=O)COc2ccc(S(=O)(=O)N3CCC(C)CC3)cc21	nt	nt	nt	nt	nt	-3.0
O=C(CCn1c(=O)c2cccn2c2ccccc21)Nc1ccc(F)cc1	?	29.8	?	?	7.8	59.6
CC(C(=O)N1CCc2ccccc21)N1CCN(Cc2ccc(Cl)cc2)CC1 (stereo not drawn)	-19.0%	-12.6	-20.5%	3.2%	-3.1	-6.0
CCCCCCCCCCCCCC/C(C(=O)O)=C(\C)C(=O)O	nt	-4.9	nt	nt	-7.6	nt
Cc1cc2oc(=O)cc(CN3CCN(Cc4ccccc4)CC3)c2cc1O	?	-3.7	11.2µM*	9.28µM*	12.8	-8.8
CCN(C(=O)CCS(=O)(=O)c1cc(Br)cc2c1N(C(=O)C1CC1)CC2)c1cccc(C)c1	nt	nt	nt	nt	nt	11.0
COc1ccc(Cl)cc1NC(=O)Cn1nnc(C(=O)NCc2cccs2)c1N	nt	nt	nt	nt	nt	-12.5
CCn1c(=O)n(CC)c2cc(NS(=O)(=O)c3ccccc3)ccc21	14.6%	-10.4	7.9%	9.3%	-0.8	165.0
NNc1nc(N)c2c(n1)-c1ccccc1CC21CCCC1	1.65µM*	-8.1	-12.2%	10.4µM*	-2.8	?
CCOc1ccc(N/C(SC)=C(/C#N)C(N)=O)cc1	?	23.6	nt	0.4%	-3.0	-27.3
O=C(OCC(=O)N1CCC(Cc2ccccc2)CC1)c1ccccc1O	nt	nt	3.9%	nt	nt	48.2
CCc1ccc(NC(=O)CN2CCCN(Cc3cccc(Cl)c3)S2(=O)=O)cc1	nt	nt	nt	nt	nt	+
